# High-throughput results as filed in PubChem.
# Shown are actives, neighbours in structure and some others; about 2.3% of the full set was active somewhere.
# GLD-1 RNA inh: GLD-1-TGE RNA interaction inhibition (C. elegans); purified GLD-1 + fluorescein TGE RNA, fluorescence polarization; inhibition, % at 5.96 µM; 320,000 compounds, 0.44% hits; Q17339;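 active = percent inhibition above a per-plate cutoff, the plate mean of test compounds plus 3 SD, cut at about 30% in these data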;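 note: 0% = DMSO wells with GLD-1 and probe and 100% = wells lacking GLD-1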
# Bcl-xL primary: Bcl-xL (human) inhibition | 320,000 compounds, 0.7% hits | AID 2129 | inhibition, % at 10.9 µM | GST-Bcl-xL / FITC-Bim BH3 peptide fluorescence polarization | Q07817;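 active = inhibition above the mean of all tested compounds plus 3 SD, cutoff set per campaign, cut at about 30% in these data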;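 note: 0% = DMSO wells and 100% = unlabeled Bim-BH3 peptide competitor; inhibitors lower millipolarization by displacing the labeled peptide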
# Target sequence (Q07817 whole entry, looked up): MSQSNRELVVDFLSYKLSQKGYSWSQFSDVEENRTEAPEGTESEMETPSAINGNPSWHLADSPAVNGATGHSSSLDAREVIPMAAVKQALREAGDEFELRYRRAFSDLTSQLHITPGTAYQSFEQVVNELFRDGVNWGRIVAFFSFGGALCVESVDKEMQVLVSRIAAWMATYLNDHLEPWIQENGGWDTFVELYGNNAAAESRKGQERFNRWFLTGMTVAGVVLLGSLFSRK
# MCL1 BIM primary: inhibitors of human MCL1 binding to BIM-BH3 peptide | Q07820 | inhibition, % at 10.9 µM | GST-MCL1 / FITC-Bim-BH3 fluorescence polarization | 320,000 compounds, 0.68% hits;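 active = inhibition above the mean inhibition of all tested compounds plus 3 SD, set per campaign, cut at about 40% in these data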;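 note: 0% = DMSO wells and 100% = unlabeled Bim-BH3 peptide control; higher means more loss of mP so more displacement of Bim peptide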
# Target sequence (Q07820 whole entry, looked up): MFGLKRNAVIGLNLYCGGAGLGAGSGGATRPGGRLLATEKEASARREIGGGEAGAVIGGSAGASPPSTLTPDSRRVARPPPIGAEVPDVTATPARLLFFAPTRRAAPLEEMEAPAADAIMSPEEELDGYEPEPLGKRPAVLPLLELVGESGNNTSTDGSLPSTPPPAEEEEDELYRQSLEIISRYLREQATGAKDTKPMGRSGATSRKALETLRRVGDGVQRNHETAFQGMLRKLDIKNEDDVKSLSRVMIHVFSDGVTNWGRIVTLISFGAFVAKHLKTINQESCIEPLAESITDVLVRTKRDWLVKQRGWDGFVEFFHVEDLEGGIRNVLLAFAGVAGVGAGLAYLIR
# Mcl-1 Bim block: inhibitors of Bim-Mcl-1 interaction, human; Q07820; Bead-based flow cytometry, Bim peptide-Mcl-1 binding; 190,000 compounds, 0.1% hits; inhibition, % at 10 µM; AID 1009; in the data active = inhibition above about 40%;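 note: 0% = no compound tracer wells and 100% = peptide blocker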
# Mcl1 Noxa PPI: disrupts binding of human Mcl-1 to Noxa peptide; Q07820; inhibition, % at 21.7 µM; 220,000 compounds, 1.5% hits; TR-FRET Mcl-1/Noxa peptide binding, 2 h;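 active = compounds that cut the protein-peptide binding signal by more than 50% relative to plate controls in a single-dose test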;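 note: His-tagged Mcl-1 with rhodamine Noxa BH3 peptide and terbium anti-His antibody; 0% = Mcl-1 plus Noxa peptide wells and 100% = peptide-only wells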
# Mcl1 Bid PPI: Mcl-1/Bid interaction inhibition; Q07820; TR-FRET Mcl-1/Bid-Dy647 peptide binding, 1536-well; inhibition, % at 21.7 µM; 220,000 compounds, 0.97% hits;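 active = compounds that cut the binding signal by more than half at the single screening dose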;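 note: His-tagged Mcl-1 with europium anti-His antibody binding Bid BH3 peptide; 0% = Mcl-1 plus peptide wells and 100% = peptide-only wells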
# * = called active by the depositor; · = no result shown.
SMILES,GLD-1 RNA inh,Bcl-xL primary,MCL1 BIM primary,Mcl-1 Bim block,Mcl1 Noxa PPI,Mcl1 Bid PPI
Nc1cc2nc[nH]c2cc1N,·,·,·,8,74*,-9
CC(CCc1ccccc1)N1CCN(Cc2ccccc2)CC1 (stereo unspecified),17,4,2,-3,28,24
CCOCCn1c(C(C)O)nc2ccccc21 (stereo unspecified),3,2,-2,-3,5,4
Cc1nc(NC(=O)COC(=O)C(NC(=O)c2ccco2)C(C)C)c(Cl)cc1Cl (stereo unspecified),1,2,-1,-3,11,-13
C#CCn1c(=NC(=O)c2ccc(Br)s2)sc2cc(NC(C)=O)ccc21,-4,0,-2,-13,-31,58*
O=C(c1cc(-c2ccc(Cl)s2)nc2ccccc12)N1CCCC1,-2,6,8,·,·,·
COc1ccc(C(C)=O)cc1CSc1nnc(Nc2ccc(C)cc2)s1,6,5,6,-2,9,0
Cc1ccc(S(=O)(=O)c2nc(S(C)(=O)=O)sc2N2CCN(C)CC2)cc1,1,-1,-3,·,·,·
COC(=O)N(NC(=O)C(O)(c1ccccc1)c1ccccc1)c1ccccc1,4,1,-4,-6,16,60*
CC(C)Oc1cccc(-c2nnc(SCC(=O)Nc3ccc4c(c3)OCCO4)n2N)c1,6,3,10,-1,7,-14
Cc1nnc(SCC(=O)NC(=O)NCc2ccco2)n1Cc1ccccc1,8,-5,8,-3,53*,2
O=c1[nH]c(-c2ccccc2Cl)nc2c1sc(=S)n2-c1ccccc1,·,·,·,1,44,89*
NC(=O)CSc1nc2ccc([N+](=O)[O-])cc2[nH]1,-3,-12,-15,0,15,-26
CC1=C/C(=C(/c2ccc(O)c(C)c2)c2ccccc2S(=O)(=O)O)C=CC1=O,6,12,6,·,·,·
CC(C)CCNC(=O)[C@@H](NC(=O)c1c(F)cccc1F)C(C)C,7,1,7,0,-4,-13
CCOC(=O)c1sc(NC(=O)Nc2ccc(Cl)cc2)cc1C,12,-2,-5,2,100*,7
CN1CCN(c2nc(-c3ccccc3O)nc3ccccc23)CC1,-1,2,1,·,·,·
COc1cc(CCC(=O)OCC(N)=O)cc(OC)c1OC,-5,-1,-1,-1,10,-36
Cn1c2c(c(=O)n(C)c1=O)C1c3cc(Cl)ccc3OCC1CO2 (stereo unspecified),-1,7,3,0,2,96*
CCN1CC=C2C(C1)C(c1ccc(Cl)s1)C(C#N)=C(N)C2(C#N)C#N (stereo unspecified),76*,102*,114*,8,19,-25
COc1ccc(C(=O)C2CCCN(C(=O)COc3ccc(C(C)=O)cc3)C2)cc1F (stereo unspecified),-1,4,-4,0,-3,-32
O=C(Nc1ccc2c(c1)nc1n2CCN(C2CCCCC2)C1)c1ccco1,·,·,·,·,84*,-55
O=C(C1CCCO1)N(c1cccc(Cl)c1)C1C=CS(=O)(=O)C1 (stereo unspecified),0,4,0,0,1,-8
NC(=S)N/N=C1\CC(n2nnnc2-c2ccccc2)C2COC1O2 (stereo unspecified),0,7,8,·,24,-131
COc1c(-c2ccc(O)c(O)c2)oc2cc(O)cc(O)c2c1=O,10,0,-5,·,56*,-61
SMILES,GLD-1 RNA inh,Bcl-xL primary,MCL1 BIM primary,Mcl-1 Bim block,Mcl1 Noxa PPI,Mcl1 Bid PPI
N#C/C(=C/c1ccc(F)cc1)c1nnc(NC(=O)c2ccccc2)s1,6,6,5,·,68*,3
CCOC(=O)c1c(C)c(C(=O)Nc2ccc(N(C)C)cc2)c(C)n1CC,7,-5,-2,3,56*,-12
NC12CC3CC(CC(C3)C1)C2,5,-4,-11,-2,17,4
Cc1ccc(-n2c(-c3ccccc3)c[n+]3c2CCC3)cc1,0,4,3,-1,51*,-11
COC(=O)C1=CO[C@@H](C)[C@H]2CN3CCc4c([nH]c5ccccc45)[C@@H]3C[C@H]12,8,2,-10,·,·,·
COc1ccc(CCNC(=O)Cc2ccc(OC)c(OC)c2)cc1OC,4,3,1,3,-18,23
COc1cc2ccccc2cc1C(=O)NC(=S)Nc1cccc(C(=O)O)c1,2,13,7,1,38,-24
Cc1cc(C)c2nc(NNC(=O)c3cc(=O)c4ccccc4o3)sc2c1,-1,2,-1,2,65*,-44
O=C(O)c1cc(-c2ccco2)nc2ccccc12,14,34*,46*,-3,36,-33
Cc1ccc(S(=O)(=O)Nc2ccc(NC(=O)Nc3cccc(C(F)(F)F)c3)cc2)cc1,11,1,-3,0,13,-9
O=C(NCc1nnc(SCC(=O)N2CCOCC2)o1)c1c(F)cccc1Cl,9,0,-6,3,19,77*
CCOc1c(O)ccc(/C=C2\SC(=S)NC2=O)c1[N+](=O)[O-],-13,7,12,0,72*,-47
COc1ccc2c(c1)c1ccc3c(c1n2C)C(=O)C=CC3=O,·,·,·,·,102*,33
CSc1nc(-c2ccc(C)cc2)[nH]c1S(=O)(=O)c1ccccc1,1,-16,-19,2,26,3
COc1ccc(-c2csc(NC(=S)NC(=O)/C=C/c3ccco3)n2)cc1Br,7,0,4,·,66*,8
Cc1cc2cc(CNC(=O)COc3ccccc3)ccc2n1C,21,17,17,·,15,-64
O=C1S/C(=C\C=C\c2ccco2)C(=O)N1c1ccccc1,8,5,13,-5,21,-17
Cc1cccc(NC(=O)C2CCCN(c3nc(C)cc(C)n3)C2)c1 (stereo unspecified),6,-1,4,-1,5,-8
CCCCc1c(C)nc2c(OC)cccc2c1SCCC(=O)O,-5,5,8,0,52*,6
CC1=CC(=O)C=C(C)C1=NOC(=O)c1cccc([N+](=O)[O-])c1,-8,11,6,-3,53*,-10
Cc1cc(=O)cc(C)n1-c1ccc(Br)cc1,88*,-4,-5,-2,-1,-6
